Data taken from PubChem BioAssay (Tox21).
Values joined by “and” are separate entries in the source; they are usually repeats but may differ in a detail not shown here. Identical values can stand only once. Inconclusive results are not listed. Active and inactive are the calls of the source. Unless noted, the call rests on the fitted dose curve; in most records, active means well fitted curve in the direction sought with a large enough effect in the repeat runs; inconclusive means weak or mixed curves; inactive means no such curve, though single readings can be large; an effect the other way counts as inactive or inconclusive.

Assays:
[1] = qHTS assay to identify small molecule agonists of the peroxisome proliferator-activated receptor delta (PPARd) signaling pathway - cell viability counter screen (AID 743211); further: nearly all actives have a fitted effect of over 55% in size; further: potency means the concentration at half of the fitted maximal effect
In short: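 PPARd-bla HEK293H cells (3000/well) were pre-incubated 5 h at 37 C, then exposed to compound for 17 h at 37 C. After 2 h with LiveBLAzer substrate, CellTiter-Glo was added to the same wells; luminescence read after 30 min at room temperature.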

[2] = target: Peroxisome proliferator-activated receptor delta (Homo sapiens) (UniProt Q03181); experiment: qHTS assay to identify small molecule antagonists of the peroxisome proliferator-activated receptor delta (PPARd) signaling pathway (AID 743215; active means well fitted inhibition curve with a large enough effect in the signal ratio in the repeat runs, not every such curve was filed as active; the % refers to the signal ratio;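 further: cells stimulated with agonist L165041 at 300 nM final during compound exposure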; further: potency means the concentration at half of the fitted maximal effect)
In short: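 PPARd UAS-bla HEK293H cells were pre-incubated 5 h at 37 C, then given test compounds in DMSO plus agonist L165041 (300 nM final). After 17 h at 37 C, beta-lactamase FRET substrate was added; fluorescence read after 2 h at room temperature.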

[3] = target: Bile acid receptor (Homo sapiens) (UniProt Q96RI1); experiment: qHTS assay to identify small molecule antagonists of the farnesoid-X-receptor (FXR) signaling pathway (AID 743217; active means well fitted inhibition curve with a large enough effect in the signal ratio in the repeat runs, not every such curve was filed as active; the % refers to the signal ratio)
In short: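 FXR-UAS-bla HEK 293T cells pre-incubated 5 h at 37 °C, then exposed to compounds with chenodeoxycholic acid (50 uM final) for 16 h at 37 °C. Beta-lactamase reporter read by LiveBLAzer B/G FRET substrate fluorescence after 2 h at room temperature.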

[4] = qHTS assay to identify small molecule agonists of the farnesoid-X-receptor (FXR) signaling pathway - cell viability counter screen (AID 743218); further: nearly all actives have a fitted effect of over 45% in size; further: potency means the concentration at half of the fitted maximal effect
In short: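 FXR-UAS-bla HEK 293T cells, plated 5 h at 37 C, were exposed to compounds for 16 h at 37 C. CellTiter-Glo was then added to the same wells as the bla readout; luminescence read after 30 min at room temperature.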

[5] = target: Bile acid receptor (Homo sapiens) (UniProt Q96RI1); experiment: qHTS assay to identify small molecule agonists of the farnesoid-X-receptor (FXR) signaling pathway (AID 743220; active means well fitted activation curve with a large enough effect in the signal ratio in the repeat runs, not every such curve was filed as active; the % refers to the signal ratio)
In short: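 Beta-lactamase reporter under UAS control in GeneBLAzer FXR HEK 293T cells (5000/well) measured with LiveBLAzer FRET substrate after 2 h at room temperature. Compound exposure lasted 16 h at 37C.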

[6] = qHTS assay to identify small molecule antagonists of the farnesoid-X-receptor (FXR) signaling pathway - cell viability counter screen (AID 743221; active means well fitted cell-killing curve with a large enough effect in the repeat runs, not every such curve was filed as active; further: nearly all actives have a fitted effect of over 50% in size; further: potency means the concentration at half of the fitted maximal effect)
In short: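 GeneBLAzer FXR-UAS-bla HEK 293T cells, compound plus chenodeoxycholic acid (50 uM final), 16 h at 37 C. CellTiter-Glo added to the same wells after the beta-lactamase read; luminescence read after 30 min at room temperature as viability.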

[7] = target: Vitamin D3 receptor (Homo sapiens) (UniProt P11473); experiment: qHTS assay to identify small molecule antagonists of the vitamin D receptor (VDR) signaling pathway (AID 743223; active means well fitted inhibition curve with a large enough effect in the signal ratio in the repeat runs, not every such curve was filed as active; the % refers to the signal ratio)
In short: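 VDR-bla cells were treated with compound plus 3 nM final 1alpha,25-dihydroxyvitamin D3 for 16 h at 37C. Beta-lactamase reporter read by B/G FRET substrate fluorescence after 2 h at room temperature. qHTS format.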

[8] = qHTS assay to identify small molecule agonists of the vitamin D receptor (VDR) signaling pathway - cell viability counter screen (AID 743224); further: nearly all actives have a fitted effect of over 50% in size; further: potency means the concentration at half of the fitted maximal effect
In short: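 VDR-bla cells were preincubated 4 h at 37C/5% CO2, then exposed to compounds for 16 h. After the 2 h room-temperature bla FRET read, CellTiter-Glo was added to the same wells and luminescence read after 30 min.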

[9] = qHTS assay to identify small molecule agonists of the NFkB signaling pathway - cell viability counter screen (AID 1159515; calls by dose curve; further: nearly all actives have a fitted effect of over 55% in size; further: potency means the concentration at half of the fitted maximal effect)
In short: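 NFkB-bla ME-180 cells, 2,000/well, were plated overnight at 37 C, 5% CO2, then exposed to compounds in DMSO for 5 hr. After the bla FRET read, CellTiter-Glo was added to the same wells; luminescence was read after 30 min at room temperature.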

[10] = qHTS assay to identify small molecule agonists of the endoplasmic reticulum stress response signaling pathway - cell viability counter screen (AID 1159517; calls by dose curve; further: nearly all actives have a fitted effect of over 50% in size; further: potency means the concentration at half of the fitted maximal effect)
In short: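 HeLa cells carrying an ESRE-driven beta-lactamase reporter receive compound for 5 hr at 37 C. Cell viability is then gauged with CellTiter-Glo by luminescence, 30 min at room temperature.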

[11] = qHTS assay to identify small molecule antagonists of the retinoid-related orphan receptor gamma (ROR-gamma) signaling pathway - cell viability counter screen (AID 1159520); further: nearly all actives have a fitted effect of over 50% in size; further: potency means the concentration at half of the fitted maximal effect
In short: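 Cytotoxicity was read from cellular ATP (CellTiter-Glo luminescence) after 16 hr at 37 C with 1 uM doxycycline induction. The inducer was added 2 hr after compound transfer to Tet-on ROR gamma CHO cells.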

[12] = target: Nuclear receptor ROR-gamma (Homo sapiens) (UniProt P51449); experiment: qHTS assay to identify small molecule antagonists of the retinoid-related orphan receptor gamma (ROR-gamma) signaling pathway (AID 1159521)
In short: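 Tet-on ROR-gamma CHO cells with ROR response element-luciferase reporter; compounds added 2 hr before 1 uM doxycycline induction, then 16 hr at 37 C. Antagonism scored as decreased ONE-Glo luminescence.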

[13] = qHTS assay to identify small molecule agonists of the AP-1 signaling pathway - cell viability counter screen (AID 1159525; calls by dose curve; further: nearly all actives have a fitted effect of over 55% in size; further: potency means the concentration at half of the fitted maximal effect)
In short: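 Luminescent ATP readout (Cell Titer Glo, 30 min RT), normalised to DMSO and tetra n-octyl ammonium bromide controls. Cells were ME-180 AP-1-bla in 0.5% dialyzed FBS Opti-MEM, with a 5 h, 37 °C compound exposure.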

[14] = qHTS assay to identify small molecule agonists of the AP-1 signaling pathway (AID 1159526; calls by dose curve)
[15] = qHTS assay to identify small molecule antagonists of the peroxisome proliferator-activated receptor delta (PPARd) signaling pathway - cell viability counter screen (AID 743213); further: nearly all actives have a fitted effect of over 50% in size; further: potency means the concentration at half of the fitted maximal effect
In short: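 PPARd-bla HEK293H cells were treated with compounds plus agonist L165041 (300 nM final) for 17 h at 37 C. Viability was then read in the same wells by CellTiter-Glo luminescence after 30 min at room temperature.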

[16] = qHTS assay to identify small molecule antagonists of the vitamin D receptor (VDR) signaling pathway - cell viability counter screen (AID 743225); further: nearly all actives have a fitted effect of over 50% in size
In short: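 VDR-UAS-bla HEK 293T cells were plated and incubated 4 h at 37C, then dosed with compound plus 3 nM (final) 1-alpha,25-dihydroxyvitamin D3 for 16 h. After the 2 h beta-lactamase read, viability in the same wells was read as CellTiter-Glo luminescence after 30 min at room temperature.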

[17] = target: Vitamin D3 receptor (Homo sapiens) (UniProt P11473); experiment: qHTS assay to identify small molecule agonists of the vitamin D receptor (VDR) signaling pathway (AID 743222; calls by dose curve)
In short: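 VDR-bla cells were plated 4 h at 37C/5% CO2, then exposed to compounds in DMSO for 16 h. After LiveBLAzer B/G FRET substrate addition and 2 h at room temperature, beta-lactamase reporter fluorescence was read.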

[18] = target: Retinoic acid receptor RXR-alpha (Homo sapiens) (UniProt P19793); experiment: qHTS assay to identify small molecule agonists of the RXR signaling pathway (AID 1159527; calls by dose curve; further: nearly all actives have a fitted effect of over 35% in size)
In short: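 GeneBLAzer RXR-alpha-UAS-bla HEK 293T cells in 2% charcoal-stripped FBS medium were exposed to compounds for 16 hr at 37 C in agonist mode. Beta-lactamase reporter read as 460/530 nm FRET ratio after 2 hr substrate loading.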

[19] = target: Peroxisome proliferator-activated receptor delta (Homo sapiens) (UniProt Q03181); experiment: qHTS assay to identify small molecule agonists of the peroxisome proliferator-activated receptor delta (PPARd) signaling pathway (AID 743212; calls by dose curve)
In short: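 HEK293H PPARd-bla cells; 5 h preincubation 37 C/5% CO2; compound (DMSO) 37 C; LiveBLAzer B/G FRET substrate 2 h RT; fluorescence intensity.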

Measured: Potency

Chain of Vitamin D3 receptor (Homo sapiens) (P11473 whole entry, looked up): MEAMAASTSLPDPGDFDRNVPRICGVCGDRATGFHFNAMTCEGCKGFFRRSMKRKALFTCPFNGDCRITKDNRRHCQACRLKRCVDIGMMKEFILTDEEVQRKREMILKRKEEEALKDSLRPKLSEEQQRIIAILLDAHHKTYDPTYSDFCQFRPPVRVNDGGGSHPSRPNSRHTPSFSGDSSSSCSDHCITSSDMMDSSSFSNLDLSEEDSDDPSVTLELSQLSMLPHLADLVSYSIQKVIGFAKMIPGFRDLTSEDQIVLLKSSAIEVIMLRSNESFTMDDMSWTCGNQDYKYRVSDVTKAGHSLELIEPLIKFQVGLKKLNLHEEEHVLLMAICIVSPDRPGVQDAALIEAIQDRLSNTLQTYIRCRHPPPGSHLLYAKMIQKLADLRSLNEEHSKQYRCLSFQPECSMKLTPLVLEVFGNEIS
Chain of Peroxisome proliferator-activated receptor delta (Homo sapiens) (Q03181 whole entry, looked up): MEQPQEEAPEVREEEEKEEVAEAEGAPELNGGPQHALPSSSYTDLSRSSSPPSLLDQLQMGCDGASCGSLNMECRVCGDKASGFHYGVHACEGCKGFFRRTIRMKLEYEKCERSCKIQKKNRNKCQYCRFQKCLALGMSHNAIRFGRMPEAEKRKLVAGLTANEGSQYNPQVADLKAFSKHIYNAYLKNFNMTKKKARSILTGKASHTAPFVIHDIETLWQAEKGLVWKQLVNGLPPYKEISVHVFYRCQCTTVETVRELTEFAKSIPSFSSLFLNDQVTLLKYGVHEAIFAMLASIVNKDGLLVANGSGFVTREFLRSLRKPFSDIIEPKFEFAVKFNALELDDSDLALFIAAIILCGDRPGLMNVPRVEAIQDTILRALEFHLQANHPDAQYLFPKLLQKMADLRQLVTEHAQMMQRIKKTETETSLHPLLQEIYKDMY
Chain of Bile acid receptor (Homo sapiens) (Q96RI1 whole entry, looked up): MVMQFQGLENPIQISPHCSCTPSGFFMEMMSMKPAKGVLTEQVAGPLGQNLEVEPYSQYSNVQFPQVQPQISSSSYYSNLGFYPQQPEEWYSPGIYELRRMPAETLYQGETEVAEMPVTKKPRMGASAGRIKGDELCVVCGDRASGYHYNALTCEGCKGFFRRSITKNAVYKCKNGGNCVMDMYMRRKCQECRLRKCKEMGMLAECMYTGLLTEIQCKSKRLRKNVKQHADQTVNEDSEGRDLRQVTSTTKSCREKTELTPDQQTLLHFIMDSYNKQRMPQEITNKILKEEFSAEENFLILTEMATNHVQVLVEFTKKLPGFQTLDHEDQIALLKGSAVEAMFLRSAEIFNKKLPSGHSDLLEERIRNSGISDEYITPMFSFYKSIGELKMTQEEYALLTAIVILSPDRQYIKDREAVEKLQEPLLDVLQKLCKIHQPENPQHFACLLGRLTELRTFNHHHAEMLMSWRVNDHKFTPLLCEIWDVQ
Chain of Retinoic acid receptor RXR-alpha (Homo sapiens) (P19793 whole entry, looked up): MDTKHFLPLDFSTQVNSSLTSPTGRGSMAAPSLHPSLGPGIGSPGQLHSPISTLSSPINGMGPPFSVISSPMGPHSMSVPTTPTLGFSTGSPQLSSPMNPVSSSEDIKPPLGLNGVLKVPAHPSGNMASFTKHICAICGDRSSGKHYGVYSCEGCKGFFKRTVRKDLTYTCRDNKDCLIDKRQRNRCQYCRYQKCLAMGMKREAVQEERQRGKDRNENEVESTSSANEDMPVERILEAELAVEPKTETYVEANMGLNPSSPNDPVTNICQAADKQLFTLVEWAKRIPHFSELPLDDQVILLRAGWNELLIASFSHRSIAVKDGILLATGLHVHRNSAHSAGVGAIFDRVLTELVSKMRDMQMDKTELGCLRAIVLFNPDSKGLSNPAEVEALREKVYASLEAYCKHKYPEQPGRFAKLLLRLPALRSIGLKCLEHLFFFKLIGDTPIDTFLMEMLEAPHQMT

CCCCC(CC)CN1CN(CC(CC)CCCC)CC(C)(N)C1 (stereo not drawn)
active: [8] 29.8 µM | [9] 26.8 µM | [10] 21.3 µM | [11] 26.6 µM
not listed: [15] | [16] | [17] | [18] | [19]
inactive: all other assays above

Cc1cc(C)c(/C=C2\C(=O)Nc3ccccc32)[nH]1
active: [2] 15 µM
not listed: [3] | [5] | [7] | [17] | [18] | [19]
inactive: all other assays above

O=C1OC2(c3ccc(O)cc3Oc3cc(O)ccc32)c2ccc(N=C=S)cc21
not listed: [3] | [7] | [17] | [18] | [19]
inactive: all other assays above

Cc1ccc(C(C)C)cc2c(C)ccc1-2
not listed: [2] | [12] | [19]
inactive: all other assays above

O=C(O)c1cc(N=Nc2ccc([N+](=O)[O-])cc2)ccc1O
active: [4] 30.3 µM
not listed: [3] | [5] | [7] | [17] | [18] | [19]
inactive: all other assays above

OC1CCC(C2CCCCC2)CC1 (stereo not drawn)
not listed: [1] | [7] | [17]
inactive: all other assays above

CCC(C)n1ncn(-c2ccc(N3CCN(c4ccc(OC[C@H]5CO[C@](Cn6cncn6)(c6ccc(Cl)cc6Cl)O5)cc4)CC3)cc2)c1=O (stereo partly drawn)
active: [15] 2.11 µM
not listed: [1] | [3] | [4] | [5] | [12] | [18] | [19]
inactive: all other assays above

CCCCOC(=O)CC
not listed: [12] | [18] | [19]
inactive: all other assays above

COCCOc1cc2cc(C(=O)NC3CCN(C(C)C)CC3)n(CC(=O)Nc3ccc(Cl)cn3)c2cn1
not listed: [2] | [3] | [5] | [7] | [12] | [19]
inactive: all other assays above

CCn1c2ccccc2c2cc([N+](=O)[O-])ccc21
not listed: [2] | [5] | [7] | [12] | [16] | [17] | [18] | [19]
inactive: all other assays above

Cc1cc(=O)oc2cc(O)cc(O)c12
not listed: [2] | [5] | [7] | [17] | [18] | [19]
inactive: all other assays above

CCCCCCCCCCCCCC[N+](C)(C)Cc1ccccc1
inactive: [3] | [5] | [17]
active: [1] 22.2 µM and 21.1 µM | [15] 22.2 µM and 10.6 µM | [4] 23.7 µM | [6] 49.7 µM | [8] 24.9 µM | [9] 49.7 µM | [10] 17.7 µM and 23.9 µM | [11] 69.6 µM | [13] 23.9 µM

O=C(O)c1cc(-c2ccc(F)cc2F)ccc1O
inactive: [1] | [4] | [6] | [8] | [9] | [10] | [11] | [12] | [13] | [14]
